Test results published in PubChem BioAssay (NCATS).
Results filed as inconclusive are left out. Entries that show only a call come without a potency. Calls of active or inactive are those of the source. Calls come from the whole dose curve; as a rule, active = well fitted inhibition curve with a large enough effect; inconclusive = small, poorly fitted or top-dose-only effect; inactive = flat fitted curve, though single readings scatter.

Tests used:
Test in all cases: qHTS profiling for inhibitors of Plasmodium falciparum proliferation (AID 504749); note: nearly all actives have a fitted effect of over 60% in size
Conditions in all cases: P. falciparum in erythrocytes, SYBR Green DNA, 72 h; series mostly up to 28.7 µM
CP268 = tested on: CP268
Procedure, shortened: (§1)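 Infected RBCs, 0.3% parasitemia/2.5% Hct final; cpd 72 h, 37 C, 5% CO2; lysis buffer with saponin/triton/SYBR Green I, o/n RT dark; FI 485/535; norm. to artemisinin (0.29 uM) and DMSO.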

CP269 = tested on: CP269
Procedure, shortened: as §1

CP286 = tested on: CP286
Procedure, shortened: as §1

CP291 = tested on: CP291
Procedure, shortened: as §1

CP297 = tested on: CP297
Procedure, shortened: as §1

CP335 = tested on: CP335
Procedure, shortened: as §1

DIV14 = tested on: DIV14
Procedure, shortened: as §1

DIV17 = tested on: DIV17
Procedure, shortened: as §1

Dd2 = tested on: Dd2
Procedure, shortened: as §1

FAB9 = tested on: FAB9
Procedure, shortened: as §1

GB4 = tested on: GB4
Procedure, shortened: as §1

ICS = tested on: ICS
Procedure, shortened: as §1

CP305 = tested on: CP305
Procedure, shortened: as §1

CP315 = tested on: CP315
Procedure, shortened: as §1

CP325 = tested on: CP325
Procedure, shortened: as §1

CP329 = tested on: CP329
Procedure, shortened: as §1

DFO2036 = tested on: DFO2036
Procedure, shortened: as §1

DIV30 = tested on: DIV30
Procedure, shortened: as §1

ECU = tested on: ECU
Procedure, shortened: as §1

HB3 = tested on: HB3
Procedure, shortened: as §1
Potency is the fitted concentration of half-maximal effect.

| SMILES | Potency (CP268) | Potency (CP269) | Potency (CP286) | Potency (CP291) | Potency (CP297) | Potency (CP335) | Potency (DIV14) | Potency (DIV17) | Potency (Dd2) | Potency (FAB9) | Potency (GB4) | Potency (ICS) | Potency (CP305) | Potency (CP315) | Potency (CP325) | Potency (CP329) | Potency (DFO2036) | Potency (DIV30) | Potency (ECU) | Potency (HB3) |
| --- | --- | --- | --- | --- | --- | --- | --- | --- | --- | --- | --- | --- | --- | --- | --- | --- | --- | --- | --- | --- |
| CCN(CC)CCOc1ccc(C(O)(Cc2ccc(Cl)cc2)c2ccc(C)cc2)cc1 (stereo not drawn) | 19 µM (active) | 15.1 µM (active) | 10 µM (active) | 13.5 µM (active) | 16.9 µM (active) | 12 µM (active) | 9.53 µM (active) | 15.1 µM (active) | 10 µM (active) | inactive | 13.5 µM (active) | 8.91 µM (active) | – | – | – | – | – | – | – | – |
| CC(=O)OCC(=O)[C@@]1(OC(C)=O)[C@@H](C)C[C@H]2[C@@H]3C[C@H](F)C4=CC(=O)C=C[C@]4(C)[C@@]3(F)[C@@H](O)C[C@@]21C | inactive | inactive | inactive | inactive | inactive | inactive | – | – | inactive | inactive | – | 11.2 µM (active) | inactive | inactive | inactive | inactive | inactive | inactive | inactive | inactive |
| CCOc1ccc2nc3cc(N)ccc3c(N)c2c1 | 15.1 µM (active) | 9.53 µM (active) | 1.41 µM (active) | 12 µM (active) | 15.1 µM (active) | 6.01 µM (active) | 7.57 µM (active) | 15.1 µM (active) | 2.51 µM (active) | 7.94 µM (active) | – | 4.47 µM (active) | 9.53 µM (active) | 4.26 µM (active) | – | 15.1 µM (active) | 5.62 µM (active) | – | 8.91 µM (active) | 8.91 µM (active) |
| COc1cc2c(cc1OC)C(=O)C(CC1CCN(Cc3ccccc3)CC1)C2 (stereo not drawn) | inactive | inactive | inactive | inactive | inactive | inactive | 10.7 µM (active) | – | 8.91 µM (active) | inactive | – | – | inactive | inactive | inactive | inactive | inactive | inactive | inactive | inactive |
| O=C(CCN1CCC(c2ccccc2)C1)c1ccc2c(c1)OCCO2 (stereo not drawn) | inactive | inactive | inactive | inactive | inactive | inactive | – | – | inactive | inactive | – | inactive | inactive | inactive | inactive | inactive | inactive | inactive | inactive | inactive |
| N[C@H](Cc1c[nH]c2ccccc12)C(=O)O | inactive | inactive | inactive | inactive | inactive | – | inactive | inactive | – | inactive | inactive | inactive | inactive | inactive | inactive | inactive | inactive | inactive | inactive | inactive |
| Cc1cc(O)c(C(C)C)cc1Cl | inactive | inactive | inactive | inactive | inactive | inactive | inactive | – | inactive | inactive | – | 10 µM (active) | inactive | inactive | inactive | inactive | inactive | inactive | inactive | – |
| CCCCOc1cc(C(=O)NCCN(CC)CC)c2ccccc2n1 | inactive | inactive | inactive | inactive | inactive | inactive | – | inactive | inactive | inactive | – | – | inactive | inactive | inactive | inactive | inactive | inactive | inactive | inactive |
| CCCCCCCCCCCCCCCCCC(=O)OCC(O)CO (stereo not drawn) | inactive | inactive | inactive | inactive | inactive | – | inactive | inactive | inactive | inactive | inactive | inactive | inactive | inactive | inactive | inactive | inactive | – | inactive | inactive |
| c1ccc(OCc2ccc(CCCN3CCOCC3)cc2)cc1 | inactive | inactive | inactive | inactive | inactive | inactive | 8.49 µM (active) | 6.75 µM (active) | – | inactive | – | – | inactive | inactive | inactive | inactive | inactive | – | – | inactive |
| C[C@@H]1C(=O)NC2=Nc3cccc(Cl)c3CN21 | inactive | inactive | inactive | inactive | inactive | inactive | – | inactive | inactive | inactive | – | – | inactive | inactive | inactive | inactive | inactive | inactive | inactive | inactive |
| NC(CO)(CO)CO | inactive | inactive | inactive | inactive | – | inactive | inactive | inactive | inactive | inactive | inactive | inactive | inactive | inactive | inactive | inactive | inactive | inactive | inactive | inactive |
| C[C@H]1C[C@H]2[C@@H]3CCC4=CC(=O)C=C[C@]4(C)[C@@]3(Cl)[C@@H](O)C[C@]2(C)[C@@]1(O)C(=O)CO | inactive | inactive | inactive | inactive | inactive | inactive | inactive | inactive | inactive | inactive | inactive | – | inactive | inactive | inactive | inactive | inactive | – | inactive | inactive |
| COc1cccc(CCc2ccccc2OCC(CN(C)C)OC(=O)CCC(=O)O)c1 (stereo not drawn) | 7.57 µM (active) | 6.75 µM (active) | 5.62 µM (active) | 12 µM (active) | 3.38 µM (active) | 3.79 µM (active) | 2.13 µM (active) | 2.39 µM (active) | 1.41 µM (active) | – | 2.13 µM (active) | 1.12 µM (active) | 7.57 µM (active) | 15.1 µM (active) | – | 12 µM (active) | 11.2 µM (active) | 6.75 µM (active) | 4.47 µM (active) | 12.6 µM (active) |
| COc1ccc(C2C(=O)c3ccccc3C2=O)cc1 | inactive | inactive | inactive | inactive | inactive | inactive | – | inactive | inactive | inactive | inactive | inactive | inactive | inactive | inactive | inactive | inactive | inactive | inactive | inactive |
| CN1C2CCC1CC(OC(=O)c1c[nH]c3ccccc13)C2 (stereo not drawn) | inactive | inactive | inactive | inactive | inactive | inactive | – | inactive | inactive | inactive | inactive | inactive | inactive | inactive | inactive | inactive | inactive | inactive | inactive | inactive |
| CCC(C(=O)OCCN(CC)CC)c1ccccc1 (stereo not drawn) | inactive | inactive | inactive | inactive | inactive | inactive | inactive | inactive | – | inactive | – | inactive | inactive | inactive | inactive | inactive | inactive | inactive | inactive | inactive |
| Oc1c(Cl)cc(Cl)cc1Sc1cc(Cl)cc(Cl)c1O | inactive | inactive | inactive | inactive | – | inactive | inactive | inactive | inactive | inactive | inactive | inactive | inactive | inactive | inactive | inactive | inactive | inactive | inactive | inactive |
| CC1=C(C(=O)OC(C)C)C(c2cccc([N+](=O)[O-])c2)C(C(=O)OC2CN(C(c3ccccc3)c3ccccc3)C2)=C(N)N1 (stereo not drawn) | 9.53 µM (active) | 8.49 µM (active) | 5.01 µM (active) | 8.49 µM (active) | 13.5 µM (active) | 4.78 µM (active) | 7.57 µM (active) | 9.53 µM (active) | 11.2 µM (active) | – | 6.01 µM (active) | 4.47 µM (active) | 7.57 µM (active) | 13.5 µM (active) | 6.01 µM (active) | 6.01 µM (active) | 7.08 µM (active) | – | 7.08 µM (active) | 11.2 µM (active) |
| CCCCOc1ccc(OCCCN2CCOCC2)cc1 | inactive | inactive | inactive | inactive | inactive | – | inactive | inactive | inactive | inactive | inactive | inactive | inactive | inactive | inactive | inactive | inactive | inactive | inactive | inactive |
| O=C(O)CCCCC(=O)O | inactive | inactive | inactive | inactive | inactive | – | inactive | inactive | inactive | inactive | inactive | inactive | inactive | inactive | inactive | inactive | inactive | inactive | inactive | inactive |
| C[C@H](O)C(=O)Nc1c(I)c(C(=O)NC(CO)CO)c(I)c(C(=O)NC(CO)CO)c1I | inactive | inactive | inactive | inactive | inactive | inactive | inactive | inactive | inactive | inactive | inactive | inactive | inactive | – | inactive | inactive | inactive | inactive | inactive | inactive |
| COC1=CC(=O)C[C@@H](C)[C@]12Oc1c(Cl)c(OC)cc(OC)c1C2=O | inactive | inactive | inactive | inactive | inactive | inactive | – | inactive | inactive | inactive | inactive | inactive | inactive | inactive | inactive | inactive | inactive | inactive | inactive | inactive |
| CC(C)(C)CC(C)(C)c1ccc(O)c(Cc2ccc(Cl)cc2Cl)c1 | 0.757 µM (active) | 1.51 µM (active) | 2.51 µM (active) | 3.38 µM (active) | 1.69 µM (active) | 1.51 µM (active) | 0.601 µM (active) | 1.07 µM (active) | 1.58 µM (active) | 5.62 µM (active) | 0.849 µM (active) | 0.316 µM (active) | – | 3.79 µM (active) | 3.79 µM (active) | 4.78 µM (active) | 2 µM (active) | 1.51 µM (active) | 2 µM (active) | 2 µM (active) |
| CC/C(=C(/CC)c1ccc(O)cc1)c1ccc(O)cc1 | inactive | inactive | inactive | inactive | inactive | – | – | inactive | inactive | inactive | – | – | inactive | inactive | inactive | inactive | inactive | inactive | inactive | inactive |
| CN(C)/N=N/c1nc[nH]c1C(N)=O | inactive | inactive | inactive | inactive | inactive | – | inactive | inactive | inactive | inactive | inactive | inactive | inactive | inactive | inactive | inactive | inactive | inactive | inactive | inactive |
| CC(O)C(=O)O (stereo not drawn) | inactive | inactive | inactive | inactive | inactive | – | inactive | inactive | inactive | inactive | inactive | inactive | inactive | inactive | inactive | inactive | inactive | inactive | inactive | inactive |
| Nc1ccc(C(=O)Nc2ccccc2N)cc1 | inactive | inactive | inactive | inactive | inactive | inactive | inactive | inactive | inactive | inactive | inactive | inactive | inactive | inactive | inactive | inactive | inactive | – | inactive | inactive |
